PHOSPHO1 inh – PHOSPHO1 (human) inhibition; Q8TCT1; recombinant PHOSPHO1, absorbance phosphatase assay; inhibition, % at 13.3 µM; 290,000 compounds, 1.1% hits; in the data active = inhibition above about 60%
CRFR2-BP antag – antagonists of CRF-binding protein/CRF-R2 receptor complex. HEK293 CRF-R2/CRF-BP, CRF-induced calcium fluorescence. inhibition, % at 11.8 µM. 350,000 compounds, 0.59% hits. AID 588475;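 active = inhibition of the ligand-induced calcium signal above about 50% at the single tested concentration, limit read from the data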
eIF4H FP inh – inhibitors of RNA binding by human eIF4H; Q15056; eIF4H fluorescence polarization binding assay; inhibition, % at 35 µM; 290,000 compounds, 0.94% hits; AID 2012;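 also: calls also rest on retests at 20 µM and on dose response follow-up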
PABP FP inh – blocks human PABP binding to poly(A) RNA | AID 2014 | inhibition, % at 35 µM | 290,000 compounds, 1% hits | fluorescence polarization | P11940;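 also: calls also rest on retests at 20 µM and on dose response follow-up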
Target sequence (P11940 whole entry, looked up): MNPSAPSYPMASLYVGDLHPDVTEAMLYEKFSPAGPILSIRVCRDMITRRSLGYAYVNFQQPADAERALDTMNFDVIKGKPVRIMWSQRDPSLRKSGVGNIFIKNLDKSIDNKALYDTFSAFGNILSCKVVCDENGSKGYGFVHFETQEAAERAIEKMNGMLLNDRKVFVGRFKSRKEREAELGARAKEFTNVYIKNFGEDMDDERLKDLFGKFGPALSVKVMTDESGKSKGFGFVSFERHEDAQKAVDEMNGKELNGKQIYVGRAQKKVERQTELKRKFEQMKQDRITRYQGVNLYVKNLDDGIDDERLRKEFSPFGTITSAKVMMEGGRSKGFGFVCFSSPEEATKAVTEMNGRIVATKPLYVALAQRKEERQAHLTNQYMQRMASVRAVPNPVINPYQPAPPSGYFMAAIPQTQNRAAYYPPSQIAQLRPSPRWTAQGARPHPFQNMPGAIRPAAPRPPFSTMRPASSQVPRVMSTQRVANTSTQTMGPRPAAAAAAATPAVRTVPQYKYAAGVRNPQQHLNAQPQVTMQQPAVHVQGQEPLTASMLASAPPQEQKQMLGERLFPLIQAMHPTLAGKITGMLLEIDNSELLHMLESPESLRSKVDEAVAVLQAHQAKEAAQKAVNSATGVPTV
MLLE-PAM2 inh – inhibitors of microRNA-mediated deadenylation, human PABP1 MLLE binding | P11940 | GST-MLLE / FITC-PAM2 fluorescence polarization | inhibition, % at 20 µM | 360,000 compounds, 0.36% hits; in the data active = inhibition above about 35%, passing the limit was not always enough;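 also: plate controls were DMSO wells with GST-MLLE for no effect and wells lacking GST-MLLE protein for full effect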
* hit, by the source's call; ? = inconclusive; nt = no result given; + = active, no number. Compounds with a hit are over-represented: about 2.6% of the library has one in this group of screens. Unless noted, no rule for the calls is given here.

SMILES | PHOSPHO1 inh | CRFR2-BP antag | eIF4H FP inh | PABP FP inh | MLLE-PAM2 inh
CC(C)NC(=O)c1ccc2c(=O)n(Cc3ccco3)c(=S)[nH]c2c1 | 29.8 | 3.0 | 8.1 | 8.2 | -69.1
CCc1nnc(NC(=O)CSc2nnc(-c3c[nH]c4ccccc34)n2CCOC)s1 | 60.5* | 11.1 | -9.0 | -9.0 | -36.6
COc1ccc(-n2c(-c3ccco3)n[nH]c2=S)cc1 | 99.0* | -11.0 | 0.4 | 4.8 | 10.1
O=C(c1ccco1)N1CCN(C(=O)c2cc(-c3ccccn3)nc3ccc(Cl)cc23)CC1 | 10.5 | -12.3 | 99.9* | 98.8 | -1.3
COc1cccc(CNC(=O)c2cc3c(C)nc4ccccc4c3o2)c1 | -3.3 | -16.6 | 2.7 | 11.6 | -5.0
Cc1ccccc1OCC(O)Cn1c(SC(C)C)nc2c1c(=O)[nH]c(=O)n2C (stereo not drawn) | 91.4* | -4.9 | -6.2 | -4.7 | -98.3
O=C(O)CN1C(=O)/C(=C\c2cn(-c3ccccc3)nc2-c2ccccc2)SC1=S | -8.7 | 21.8 | 3.4 | 22.2 | 22.6
c1cc(-c2ccoc2)n2ccnc2c1 | nt | nt | nt | nt | 47.2*
CCc1ccc(-c2cc(C)no2)cc1S(=O)(=O)Nc1ccc(Cl)cn1 | 22.3 | 57.1* | -10.7 | 11.9 | 7.7
CC(C)C(=O)N1CCC1(C)C(=O)NCc1ccc(F)cc1Cl (stereo not drawn) | nt | nt | nt | nt | -11.2
Cc1ccc(NC(=O)Nc2cccs2)cc1 | 8.9 | 2.8 | 1.5 | -2.5 | 5.1
CCc1ccc(NC(=S)N2CCCCCCC2)cc1 | 68.1* | -13.3 | -4.7 | 4.2 | -99.8
COc1ccc(Nc2nc(N)nc(CSc3nccn3C)n2)cc1 | -9.1 | -6.7 | 89.8* | 70.1 | 15.2
CCOC(=O)C(Sc1nn(C)c(=S)s1)C(C)=O (stereo not drawn) | 96.9* | -3.9 | -9.8 | -1.8 | -108.1
O=c1cc(O)c(-c2ccc(Cl)c(Cl)c2)c(Cl)[nH]1 | -19.6 | 19.4 | 81.9* | 7.5* | -4.8
COc1ccc(C2C(C#N)=C(SCC(=O)Nc3ccc(C)cc3)NC3=C2C(=O)CC(C)(C)C3)cc1 (stereo not drawn) | 88.7* | 5.8 | -5.5 | 6.0 | 8.4
COC(=O)c1c(NC(=S)Nc2cc(OC)c(Cl)cc2OC)sc2c1CCCCC2 | -1.8 | -15.4 | 8.5 | 3.2 | 47.2*
C=C(C)C(=O)Nc1cccc(C2=NOC3(C2)C[C@@H](C(N)=O)N(C(=O)c2ccc(OC)cc2)C3)c1 (stereo partly drawn) | 0.1 | -6.4 | 105.8* | 54.1* | -2.8
CCc1ccccc1NC(=O)C1C2C=CC(O2)C1C(=O)O (stereo not drawn) | 2.8 | -1.7 | -5.9 | 0.4 | -0.1
CCOC(=O)c1cc2c(=O)c3cc(C)ccc3oc2nc1C | 19.5 | 66.9* | 2.4 | 0.7 | -16.0
Cc1ccc(C(=O)NNC(=O)C2CCN(S(=O)(=O)c3ccc(C)cc3)CC2)cc1 | 57.8 | 6.2 | -4.8 | -5.7 | -20.1
COc1ccc(-c2nn3c(-c4ccco4)nnc3s2)cc1OC | -6.4 | 0.6 | 0.3 | 11.1 | 2.7
COc1ccc(-n2nnnc2Sc2ccc(S(=O)(=O)N3CCOCC3)cn2)cc1 | 85.4* | -9.4 | -4.6 | -3.8 | 36.4
Nc1nnc(CC(=O)N/N=C/c2ccc(-c3ccccc3)o2)s1 | -6.0 | 22.6 | 82.3 | 2.9* | -20.6
O=C(CCCN1C(=O)/C(=C\c2cccs2)SC1=S)Nc1cccc(C(=O)O)c1 | -4.6 | -99.9 | 6.6 | 17.7 | 4.4
SMILES | PHOSPHO1 inh | CRFR2-BP antag | eIF4H FP inh | PABP FP inh | MLLE-PAM2 inh
CC1(C(=O)NS(=O)(=O)c2ccccc2C(F)(F)F)CCN1C(=O)CCC1CCCC1 (stereo not drawn) | nt | nt | nt | nt | 10.8
NC(=O)CSc1nc(C23CC4CC(CC(C4)C2)C3)nc2ccccc12 | -3.1 | -27.9 | -0.6 | 58.7* | 2.0
Cc1ccc2cc(C(c3nnnn3C3CCCC3)N3CCOCC3)c(=O)[nH]c2c1C (stereo not drawn) | 14.7 | -0.1 | -3.9 | -4.1 | 4.0
COc1ccc(NC(=O)Nc2ccc3c(c2)C(=O)N([C@H](C)CO)C[C@@H](C)[C@@H](CN(C)C(=O)C2CCCCC2)OCCCC[C@H](C)O3)cc1 | nt | -0.3 | nt | nt | -2.3
S=c1[nH]nc(-c2ccco2)n1-c1ccc(Cl)cc1 | -9.1 | 0.1 | 4.4 | 4.2 | -6.4
N#Cc1cccc(C(c2nnnn2C2CCCC2)N2CCC(Cc3ccccc3)CC2)c1 (stereo not drawn) | 3.9 | -7.6 | -5.0 | 0.4 | 3.9
Cc1cc(O)c(C=Nc2ccc(N3CCOCC3)cc2)c(C)c1Cl | 40.8 | -9.0 | 58.0 | 91.0* | -47.7
COc1ccc(OC(F)(F)F)cc1CC1(C)C(=O)Nc2ccc(-c3ccsc3)cc21 (stereo not drawn) | nt | nt | nt | nt | -21.6
COC(=O)c1ccc(CN2CCC(n3nccc3NC(=O)C3CCCC3)CC2)cc1 | 62.6* | 9.4 | -0.8 | 8.4 | -14.1
CC(C)(C)c1ccc(CC(=O)N2CCC2(C)C(=O)N2CCCCC2)cc1 (stereo not drawn) | nt | nt | nt | nt | -1.2
COc1ccccc1-n1c(=S)sc2c(=O)n(Cc3ccco3)c(SC)nc21 | 0.2 | 60.1* | -5.3 | -5.7 | 23.6
CC1=C(C(=O)N(C)C)CC(CC(=O)NCc2cccs2)C(=O)N1Cc1ccc(C(C)(C)C)cc1 (stereo not drawn) | nt | nt | nt | nt | -5.2
CCC(c1nc2ccccc2[nH]1)N(C(=O)C1=NNC(=O)CC1)c1ccccc1 (stereo not drawn) | nt | nt | nt | nt | -17.2
Cc1cc(C(=O)N2CC=C(c3ccccc3)CC2)c2ccccc2n1 | nt | 1.9 | nt | nt | -1.3
Cc1ccc(C2=NC(=O)/C(=C/c3cc(O)c(O)c(Br)c3)S2)cc1 | -23.2 | 35.0 | 56.4* | 4.2* | 5.2
Cc1ccc(C)c(-n2sc3ccc(F)cc3c2=O)c1 | nt | -5.7 | nt | nt | 37.2
COc1ccc(C(C)(O)c2nc(-c3ccc4ccccc4c3)cs2)cc1 (stereo not drawn) | nt | nt | nt | nt | -13.6
Cc1cc(C(F)(F)F)nn1Cc1n[nH]c(=S)n1-c1ccc(Cl)cc1 | 102.0* | 22.3 | 2.4 | 11.1 | -16.4
COC(=O)c1ccc2nc(NC(=O)CN3C(=O)CCC3=O)sc2c1 | 70.6* | 2.1 | 7.8 | -10.2 | 10.8
O=C(NC1CCCCCC1)C(=S)N1CCCC1 | 49.8 | -6.2 | -8.9 | 4.4 | -8.0
O=C(O)CSc1cc(C(=O)c2ccccc2O)cn2c(=O)c3c(-c4ccccc4)csc3nc12 | -25.2 | 18.4 | 68.5 | + | -22.6
O=C(N/N=C/c1ccc([N+](=O)[O-])o1)c1cc2ccccc2o1 | 27.4 | -0.7 | 69.5* | 37.2* | -11.2
CCOC(=O)Cc1csc(NC(=O)/C=C/c2ccc(Br)o2)n1 | 38.3 | -8.7 | 2.4 | 8.3 | -8.2
O=C(CSc1nnc(C2COc3ccccc3O2)o1)N1CCCCC1 (stereo not drawn) | -5.3 | 10.8 | -12.2 | -10.5 | 19.2
O=S(=O)(c1ccc2nc(-c3ccco3)c(-c3ccco3)nc2c1)N1CCOCC1 | 64.7* | 4.3 | 94.9* | 81.7* | 23.0
COc1ccc(NC(=O)C2CC(=O)n3cnnc3S2)cc1 (stereo not drawn) | 103.8* | -2.6 | -15.5 | -0.5 | 35.1
CCNc1nc2[nH]c(=O)c3c(c2s1)OC(N)=C(C#N)C3c1ccc(C)cc1 (stereo not drawn) | -20.1 | -53.8 | ? | 80.3* | -7.8
CC(C)Cc1csc(NC(=O)c2ccc(F)cc2)c1C(=O)O | 8.3 | 69.4* | 0.6 | -9.7 | 25.6
CCO[C@@H]1OC(C(N)=O)=C[C@H](C(C)(C)C)[C@H]1CCCO | nt | 108.6* | nt | nt | -4.9

Source: PubChem BioAssay (Sanford-Burnham Center for Chemical Genomics)
